Screens as filed in PubChem BioAssay.
Shown are actives, neighbours in structure and some others; about 7% of the full set was active somewhere.
GRIN3A LBD mod = NR3A (human) ligand-binding domain modulation. actives 2.5% (n = 340,000). NR3A LBD differential scanning fluorimetry, Tm shift; 0% = protein alone, 100% = glycine-bound protein. Tm shift relative to glycine control, % at 25 µM;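 active means melting temperature shift of at least 10% of the positive control shift, at one fixed dose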
ADAM10 inh = inhibits human ADAM10; actives 0.62% (n = 370,000); recombinant ADAM10, EDANS/DABCYL FRET peptide cleavage, 3 h; O14672; AID 720582; inhibition, % at 7 µM;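 active means inhibition above a per-campaign cutoff equal to the mean of compounds falling between control-based bounds plus 3 SD, cut at about 20% in these data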;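 further: 0% = DMSO wells while the 100% control is not disclosed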
Target sequence (O14672 214-748 limits assumed): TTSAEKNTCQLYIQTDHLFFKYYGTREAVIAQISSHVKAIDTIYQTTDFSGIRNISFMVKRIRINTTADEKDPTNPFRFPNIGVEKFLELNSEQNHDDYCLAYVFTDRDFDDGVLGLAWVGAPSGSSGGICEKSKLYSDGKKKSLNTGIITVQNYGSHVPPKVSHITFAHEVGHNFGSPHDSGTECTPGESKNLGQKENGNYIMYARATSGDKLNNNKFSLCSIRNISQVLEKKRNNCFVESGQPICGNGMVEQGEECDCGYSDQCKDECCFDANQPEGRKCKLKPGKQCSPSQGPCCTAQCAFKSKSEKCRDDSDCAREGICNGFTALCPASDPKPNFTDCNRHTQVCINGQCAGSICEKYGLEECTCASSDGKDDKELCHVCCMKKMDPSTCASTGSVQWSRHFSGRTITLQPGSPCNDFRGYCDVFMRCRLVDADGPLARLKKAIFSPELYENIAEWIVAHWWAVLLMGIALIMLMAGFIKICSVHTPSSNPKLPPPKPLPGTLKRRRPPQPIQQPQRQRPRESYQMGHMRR
proKLK7 act = proKLK7 (human) activation, primary screen | P49862 | actives 0.9% (n = 370,000) | activation, % at 7 µM | purified proKLK7, EDANS-DABCYL substrate fluorescence; 100% is mature enzyme control, 0% vehicle | AID 652039;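 active means activation above the mean of all tested compounds plus 3 SD, computed per campaign excluding outliers beyond control limits, cut at about 13% in these data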
rCAG binder = r(CAG) repeat RNA binding | actives 1.3% (n = 370,000) | TO-PRO-1 dye displacement fluorescence | inhibition, % at 3 µM | AID 651821;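 active means inhibition above the plate cutoff, the mean of all test compounds on that plate plus 3 SD, cut at about 35% in these data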;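 further: 0% = DMSO alone and 100% = 100 µM mitoxantrone as full dye displacement; higher means more dye released from RNA so lower well fluorescence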
ADAM17 inh = inhibitors of human ADAM17 | P78536 | recombinant ADAM17, EDANS/DABCYL FRET peptide cleavage | actives 0.83% (n = 370,000) | inhibition, % at 6.95 µM | AID 720648;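 active means inhibition above the mean of compounds lying between control limits plus 3 SD, set per campaign, cut at about 8.5% in these data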;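 further: 0% = DMSO-only wells as the low control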
AHR act = activates the human aryl hydrocarbon receptor; P35869; AHR-responsive luciferase reporter cells, luminescence; activation, % at 5 µM; actives 2.5% (n = 320,000); AID 2796; in the data active means activation above about 47%;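 further: 0% = vehicle wells and 100% = reference agonist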
KLK7 act conf = proKLK7 activation, confirmation; shares compounds with proKLK7 act; activation, % at 7 µM; purified proKLK7, EDANS-DABCYL substrate fluorescence; scaled: vehicle 0, mature enzyme 100; actives 68% (n = 3,200);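 active means activation, as change over the incubation, above the mean of all tested compounds plus 3 SD, cut at about 13% in these data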
EDANS-DABCYL int = fluorescence interference counter-screen for KLK7 activators | shares compounds with proKLK7 act | EDANS-DABCYL substrate fluorescence interference, no enzyme, 4 h; solvent 0%, active enzyme control 100% | activation, % at 7 µM | actives 80% (n = 3,200) | AID 686952;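 active means activation above the all-compound mean plus 3 SD, ignoring values outside control-based bounds, cut at about 4.8% in these data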;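 further: value is the 4 h activation minus the activation read at time zero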
Active calls of the source: *; i = inactive; x = no result given.

SMILES	GRIN3A LBD mod	ADAM10 inh	proKLK7 act	rCAG binder	ADAM17 inh	AHR act	KLK7 act conf	EDANS-DABCYL int
O=C(c1cccs1)N1C(=O)c2cccc3cccc1c23	-0.8	-39.1	31.9*	4.1	-23.0	9.7	-1.4	-11.9
CC(=O)NC(=O)Nc1sc(=S)n(C)c1C	-1.4	4.7	-0.1	1.5	-0.1	-11.8	x	x
CCC1Cc2c(nc(N)c3c(N)nc(N4CCOCC4)c(C#N)c23)O1 (centres undefined)	1.6	-379.2	18.7*	5.2	-126.8	4.5	-16.2	-24.1
Cc1nc2ccc(-c3nc4ccc(N)cc4[nH]3)cc2[nH]1	-0.2	i	37.0*	3.9	i	7.6	68.8*	66.5*
CC1CCC2(CCC(=O)N2CCCOC(=O)NC(C)(C)C)CC1 (centres undefined)	x	-10.5	-0.5	1.1	-3.9	x	x	x
COc1ccc(C2Nc3ccccc3C(=O)N2Cc2ccco2)cc1COc1ccc(F)cc1 (centres undefined)	-4.9	-307.7	-15.3	11.6	-84.6	1.4	x	x
Cc1cc(SCC(=O)N/N=C/c2ccc(O)c(O)c2)nc2ccccc12	5.9	8.0	0.0	13.2	3.0	10.6	x	x
COc1ccccc1N1C(=O)CC(N(O)c2ccccc2)C1=O (centres undefined)	1.6	9.1	117.5*	3.7	0.8	4.4	191.9*	195.4*
CC(=O)OC12CCCN(C1)/C(=C/c1cccc(Cl)c1)C2 (centres undefined)	x	2.7	-0.4	1.1	-5.9	x	x	x
COc1ccccc1NC(=O)CSc1nc2c(sc3ccccc32)c(=O)n1CCN(C)C	0.7	i	16.0*	-0.1	-225.6	41.0	0.9	-2.2
COc1ccccc1CCn1cnc(-c2cccc(Br)c2)c1CC(C)C	x	0.4	0.1	1.1	0.6	x	x	x
COC(=O)[C@]12C[C@H](CC(=O)NCc3ccc(OC)c(OC)c3)C(=O)N(CCC3=CCCCC3)C1=C[C@H](C(C)(C)C)O[C@@H]2C	x	11.0	-0.3	3.4	3.3	x	x	x
O=c1c(Cc2c(F)cccc2Cl)c(O)ccn1CC1CCCO1 (centres undefined)	-1.4	-11.2	-0.4	1.0	-9.2	3.5	x	x
CC[C@@]1(O)C(=O)OCc2c1cc1n(c2=O)Cc2cc3c(N)cccc3nc2-1	-4.7	-128.9	26.8*	13.6	-26.8	-6.3	78.2*	90.0*
CCCCc1cc(=O)oc2cc(O)ccc12	0.7	i	56.0*	-1.4	i	0.5	79.1*	78.5*
CN1CC=C2C(C#N)=C(N)C(C#N)(C#N)[C@H](c3cccc(Cl)c3)C2C1 (some centres undefined)	-1.6	-458.6	12.8*	-15.7	-141.5	1.9	34.2*	35.3*
CCCC1CCC2(CCCN2CCOC(=O)Nc2ccccc2)CC1 (centres undefined)	x	0.2	x	x	-1.0	x	x	x
CCc1nc(N)nc(N)c1-c1ccc(Cl)cc1	0.6	-5.8	-0.8	0.6	-7.8	-3.5	x	x
COc1ccc(N2C(=O)CC(N(CCc3ccc(S(N)(=O)=O)cc3)C(=S)Nc3ccccc3)C2=O)cc1 (centres undefined)	4.6	5.7	0.2	28.5	2.7	0.9	x	x
COc1cc(/C=C/C(=O)O)cc(OC)c1O	-0.5	-24.9	20.8*	1.8	-6.1	-2.2	70.0*	79.2*
Cc1ccccc1S(=O)(=O)N1CCCc2nc(C)c(C)cc21	x	-4.2	-0.2	-1.3	-3.5	x	x	x
Cc1nn(-c2ccccc2)c2nc(N)c(C(N)=O)cc12	-2.2	i	14.4*	-0.7	-264.0	5.1	15.0*	17.1*
CCNC(=O)CC1C(=O)N(c2ccc(F)cc2)C(=S)N1CCc1ccncc1 (centres undefined)	0.1	0.1	-0.2	-1.9	-1.2	2.1	x	x
Cc1ccc(-n2nc3ccc(N)cc3n2)c(C)c1	0.3	i	40.1*	16.3	-228.1	-2.8	76.6*	76.3*
COc1ccc(OC)c(/C=C/C(=O)N(C)CC(=O)Nc2cc(C)ccc2C)c1	0.3	i	21.1*	4.3	-252.5	12.5	0.7	8.4*
SMILES	GRIN3A LBD mod	ADAM10 inh	proKLK7 act	rCAG binder	ADAM17 inh	AHR act	KLK7 act conf	EDANS-DABCYL int
Nc1ccc(-c2nc3c(Cl)c(N)ccc3[nH]2)cc1	8.4	i	70.4*	4.5	i	59.9*	70.1*	76.8*
COc1cc2c(cc1OC)C(CCc1ccccc1)=NCC2	-1.5	i	152.4*	2.3	i	7.8	62.9*	79.8*
CCN1CCCC1CN=Cc1c(O)n(-c2ccccc2)c(=O)c2ccccc12 (centres undefined)	-3.1	-279.1	16.0*	0.6	-69.5	0.4	16.2*	18.4*
CC(=O)Oc1ccc2c(=O)c(-c3ccccc3)c(C)oc2c1	-3.1	i	121.2*	-5.6	-242.2	-0.3	446.2*	384.3*
COc1ccccc1N=c1oc2cc(O)ccc2cc1C(=O)NCC1CCCO1 (centres undefined)	-15.3	i	74.5*	10.9	i	-15.2	21.3*	21.8*
CC1(C)CC(=O)N(CC(=O)N2CCN(c3ccc(F)cc3)CC2)c2ccccc2S1(=O)=O	x	-5.5	0.7	3.6	0.3	x	x	x
O=C(COC(=O)/C=C/c1ccc(OC(F)F)cc1)NC1CCCCCCC1	0.2	0.3	0.0	4.3	-2.8	3.0	x	x
CCCN1C(=O)c2ccccc2NC1c1ccc(C)cc1 (centres undefined)	-0.2	i	14.5*	-5.0	-371.7	-0.3	9.6	7.3*
CCN(CC)CCN1C2=C(C(=O)CC(C)(C)C2)C(c2cccc(F)c2)C2=C1CC(C)(C)CC2=O	4.5	-463.4	16.1*	-7.0	-179.3	-0.2	-5.8	-3.3
CCOc1ccc(N(CC(=O)Nc2c(C)n(C)n(-c3ccccc3)c2=O)S(=O)(=O)c2cccc3cccnc23)cc1	x	-14.0	0.3	6.2	-2.5	x	x	x
O=C(O)c1ccc(NS(=O)(=O)c2ccc(Cl)c(C(=O)Nc3ccccc3)c2)cc1	-1.6	-0.8	-0.5	3.4	0.7	-0.4	x	x
c1cc(-c2ccc(N3CCOCC3)cc2)n2cnnc2c1	x	i	66.9*	-0.9	-395.4	x	69.4*	67.2*
CS(=O)(=O)Nc1ccc(C(=O)Nc2ccc(S(=O)(=O)Nc3nccs3)cc2)cc1	-0.5	-9.1	-0.8	7.3	-5.4	2.9	x	x
